High-throughput results as filed in PubChem BioAssay.
IL-1B inflam inh: inhibitors of inflammasome signaling (IL-1 beta secretion); THP-1 LPS/ATP IL-1B secretion, AlphaLISA, 16 h; active compounds read low; activity change, % at 57.5 µM; hit rate 4.7% among 360,000; AID 743279; in the data active = activity change below about -50%; inconclusive = mostly about -30% to -49%; also: % is scaled to controls: 0 for no effect and ±100 for the full control effect
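Secreted IL-1B measured by AlphaLISA bead assay after 16 h compound exposure of THP-1 cells; compounds (final up to 57.5 uM) added 1 h before LPS (250 ng/mL) and ATP (1.25 mM) stimulation; lower signal means less secretion.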
MCF10A rereplic: DNA re-replication induction in MCF 10a cells | AID 624296 | MCF 10A DNA re-replication, Hoechst nuclear intensity, 48 h | Potency, µM (titrated, usually from 46.1 µM), without a hit: at the top dose activity, positive = re-replication, actives largely listed as activators | hit rate 2.9% among 350,000; also: potency is read from the fitted curve at half-maximal effect; % of control where 0% means no effect; nearly all actives have a fitted effect of over 50% in size
Vif-APOBEC3F blk: blocks the Vif interaction with APOBEC3F | HeLa A3F-eYFP + Vif (tagged APOBEC3F with the HIV-1 protein that degrades it), YFP fluorescence increase | Potency, µM (series often up to 46.1 µM), for inactives: top-dose activity, negative = active | hit rate 0.2% among 390,000 | AID 602313; also: potency is read from the fitted curve at half-maximal effect; % of control where 0% means no effect; nearly all actives have a fitted effect of over 65% in size
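Fluorescence increase (Ex 488/Em 500-530) after overnight compound treatment at 37 deg C flags inhibition of Vif-driven A3F-eYFP loss in stable HeLa A3F-eYFP/Vif cells seeded overnight beforehand.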
Vif-A3G inh: blocks the Vif interaction with human APOBEC3G; Q9HC16; HeLa A3G-eYFP + Vif (tagged APOBEC3G with the HIV-1 protein that degrades it), YFP fluorescence, overnight; Potency, µM (titrated, usually from 46.1 µM), inactives show at the highest dose activity, negative = active, most hits filed as inhibitors; hit rate 0.076% among 410,000; AID 602310; also: potency is read from the fitted curve at half-maximal effect; % is scaled to controls: 0 for no effect and ±100 for the full control effect; nearly all actives have a fitted effect of over 60% in size
Target sequence (Q9HC16 whole entry, looked up): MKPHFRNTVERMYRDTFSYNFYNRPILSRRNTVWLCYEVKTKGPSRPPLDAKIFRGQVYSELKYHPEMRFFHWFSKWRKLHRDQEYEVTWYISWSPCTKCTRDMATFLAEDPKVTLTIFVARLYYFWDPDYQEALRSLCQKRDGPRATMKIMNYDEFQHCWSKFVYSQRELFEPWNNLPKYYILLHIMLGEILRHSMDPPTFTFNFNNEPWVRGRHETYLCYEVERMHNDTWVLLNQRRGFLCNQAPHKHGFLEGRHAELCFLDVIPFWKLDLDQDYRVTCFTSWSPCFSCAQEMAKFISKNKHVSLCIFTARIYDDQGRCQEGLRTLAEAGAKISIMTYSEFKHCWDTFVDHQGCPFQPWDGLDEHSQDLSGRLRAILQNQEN
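Read-out is eYFP fluorescence (Ex 488/Em 500-530) from Vif-expressing HeLa A3G-eYFP cells; more signal means A3G escaped Vif-mediated degradation. Cells plated overnight, compound pinned in, incubated overnight at 37 deg C.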
Giardia killer: kills Giardia lamblia; hit rate 0.15% among 340,000; Giardia lamblia trophozoite viability; AID 540267; activity change, % at 7.66 µM, hits read low; in the data active = activity change below about -80%; inconclusive = between about -30% and that limit;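 also: parasites exposed to compound for two days anaerobically before the ATP read; % is scaled to controls: 0 for no effect and ±100 for the full control effect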
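Luminescent ATP signal served as the viability read-out, measured 15-30 min after adding ATP detection reagent to trophozoites that had been incubated with compounds for 48 hrs at 37 deg C anaerobically at 100 cells/well.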
SW480 rerep: inducers of DNA re-replication in SW480 colon cancer cells. hit rate 1.8% among 340,000. SW480 DNA re-replication, Hoechst DNA content imaging, 48 h. Potency, µM (series often up to 46.1 µM), inactives show at the highest dose re-replication activation, hits mostly activators; also: potency is read from the fitted curve at half-maximal effect; % of control where 0% means no effect; nearly all actives have a fitted effect of over 55% in size
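Readout is total intensity of Hoechst-stained nuclei, excited at 405 nm and collected at 500-530 nm. Compound treatment lasted 48 hr at 37 C in 5% CO2 before staining.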
* marks the source's active call; other numbers are inactive results; u = inconclusive; x = not tested or not shown; ! = a repeat was not active; [ ] = dose if it differs, or a comment. An excerpt weighted towards active compounds, which were near 6.9% of everything screened. Unless noted, calls follow the shape of the dose curve; as a rule, active = well fitted curve in the direction sought with a large enough effect; inconclusive = small, poorly fitted or top-dose-only effect, or another doubt; inactive = no such curve, though single readings can be large; an effect the other way counts as inactive or inconclusive.

SMILES	IL-1B inflam inh	MCF10A rereplic	Vif-APOBEC3F blk	Vif-A3G inh	Giardia killer	SW480 rerep
COc1cccc2c3cccc(OC)c3c3[nH]cnc3c12	-102*	21µM*	2%	-1%	-27	u
CC(=O)c1cc2c(cc1NS(=O)(=O)c1ccccc1Br)OCO2	11	-3%	-2%	-5%	3	-2%
Cc1ccc(Cn2nc(C)c(C(=O)NCC(c3cccs3)N3CCOCC3)c2Cl)cc1 (centres undefined)	8	12%	-2%	1%	-7	-10%
Cc1cccn2c(=O)c3cc(S(=O)(=O)c4ccccc4)c(=N)n(Cc4ccco4)c3nc12	-18	3%	-1%	-1%	-18	u
C=CCc1ccc(OCCOc2cccc3ccc(C)nc23)c(OC)c1	6	12µM*	5%	-3%	-9	u
CCc1ccc(NC(=O)c2cc(S(=O)(=O)N3CCCCCC3)ccc2F)cc1	x	x	-1%	1%	x	x
COc1ccccc1N1CCN(S(=O)(=O)c2ccc3nc(-c4ccccc4)[nH]c3c2)CC1	u	26µM*!	11%	0%	-4	-4%
O=C(COc1ccc(Cl)cc1Cl)NCc1ccncc1	9	0%	-2%	-2%	15	-10%
Cc1ccc(-c2ccnc(-c3ccc(O)cc3)n2)cc1	-15	-1%	-3%	-4%	0	7%
Cc1coc2c1c(C)cc1oc(=O)c(CC(=O)NCc3ccc(Cl)cc3)c(C)c12	x	x	-2%	4%	x	x
Cc1ccc(-n2cc(CNC(C)c3cnn(C)c3)c(-c3ccc(F)cc3)n2)cc1 (centres undefined)	-1	7%	0%	-1%	0	u
CC(C)OP(=O)(c1ccc(N(C)C)cc1)C(Nc1ccccc1)c1cccnc1 (centres undefined)	1	-3%	-4%	-1%	14	2%
CC1CCCN(c2c3c(nc4ccccc24)CCCC3)C1 (centres undefined)	-89*	u	-15%	2%	-9	12%
Nc1nc2ccccc2n1CCOc1ccc(F)cc1	-51*	4%	2%	0%	-5	-8%
COc1ccc(/C=c2\s/c(=C\C(=O)C(C)(C)C)[nH]c2=O)cc1O	u	u	-8%	-17%	-13	9%
O=C(c1ccc(N2CCN(C(=O)c3ccccc3)CC2)cc1)c1cccc(F)c1	-77*	9.2µM*	-13%	5%	-2	8%
COc1ccc(NC(=O)COc2ccccc2C(=O)NCC(c2ccccc2)N(C)C)cc1Cl (centres undefined)	-102*	u	8%	4%	6	152%
C=CC[n+]1c(-c2ccc(Cl)cc2Cl)csc1Nc1ccc(NC(C)=O)cc1	-80*	u	19%	-9%	-14	23µM*
COc1cc(/C=C2\C=Cc3ccccc32)cc(OC)c1OC	x	x	x	-6%	x	x
Cc1ccc(CNC(=O)Cn2cc(S(=O)(=O)Cc3ccccc3F)c3ccccc32)cc1	x	x	-1%	-1%	x	x
CCC(O)c1nc2ccccc2n1CCOc1cc(C)cc(C)c1 (centres undefined)	x	x	-7%	4%	x	x
OC(CNC1CCCCCC1)COc1cccc2ccccc12 (centres undefined)	-105*	26%	-4%	-6%	-2	18µM*
Cc1ccccc1Cn1c(=N)n(CC(=O)c2ccc([N+](=O)[O-])cc2)c2ccccc21	x	u	28µM*	-28%	6	1%
C/C(=N\NC(=O)c1ccc(NS(=O)(=O)c2cccs2)cc1)c1ccc(Cl)cc1	-5	0%	5%	-1%	9	-12%
CCCCc1n[nH]c2c1/C(=N/O)CC(c1ccccc1)C2 (centres undefined)	-58*	5%	x	-1%	0	2%[9.22 µM]
SMILES	IL-1B inflam inh	MCF10A rereplic	Vif-APOBEC3F blk	Vif-A3G inh	Giardia killer	SW480 rerep
Cc1cc(Cl)ccc1OCC(=O)Nc1ccncc1	u	16µM*	0%	-7%	-6	-22%
COc1ccccc1-n1cnc2cc(NCc3ccccc3O)ccc21	2	u	-1%	-16%	-11	u
CCOC(=O)Cn1c(=O)n(CC2CCCO2)c2nc(-c3cccc(C)c3)nc(C(N)=O)c21 (centres undefined)	x	x	0%	-3%	x	x
COC(=O)c1c(NC(=O)c2ccc(N(C)S(=O)(=O)c3ccc(C)cc3)cc2)sc2c1CCCC2	3	5.8µM*	11%	-3%	-4	u
CCc1nc2ccc(C(=O)NCCC(C)C)cn2c1N(C)Cc1nccs1	-21	x	x	-7%	x	x
CC(C)(C)n1ncc2c(=O)n(Cc3ccccc3-c3ccccc3)cnc21	x	x	x	-4%	x	x
CN(C)S(=O)(=O)c1ccc(C(=O)Oc2cc(=O)[nH]c3ccccc23)cc1	35	6.5µM*	-6%	-1%	-3	4%
CCOC(=O)c1cc(-c2ccc(OC)c(S(=O)(=O)NC3CCCCC3)c2)on1	x	x	-1%	1%	x	x
COc1cccc(-n2ccn(CC(=O)Nc3ccccc3F)c(=O)c2=O)c1	x	x	-8%	-11%	x	x
Cc1cc(N2C(=O)C(O)=C(C(=O)c3ccc(C)o3)C2c2cccc(Cl)c2)no1 (centres undefined)	1	x	-7%	1%	x	x
Clc1ccccc1-c1nnc2sc(-c3ccc(Br)o3)nn12	-52*	u	-1%	1%	-1	19%
C[C@@H]1CN([C@H](C)CO)C(=O)c2cccc(NC(=O)NC3CCCCC3)c2O[C@@H]1CN(C)C(=O)Nc1ccc(C(F)(F)F)cc1	-67*	u	-22%	-12%	0	u
Cc1cccc2sc(N(CCCN(C)C)C(=O)c3sc4ccccc4c3Cl)nc12	0	u	u	-6%	18	u
Cn1c(NCc2c[nH]c3ccccc23)nc2ccccc21	-92*	4%	10%	-3%	5	-6%
CC(C)(C)c1ccc(CC(=O)N2CCC2(C)C(=O)NS(=O)(=O)c2ccc(F)cc2F)cc1 (centres undefined)	-51*	x	x	-2%	x	x
CCc1ccccc1NC(=O)Cn1c(-c2nonc2N)nc2ccccc21	x	x	-3%	-1%	x	x
CCC[C@H]1NC(=O)[C@H](C)N(C)C(=O)C(C)(C)C(=O)C(C)NC(=O)[C@H](Cc2ccc(OC)cc2)N(C)C(=O)[C@H](C(C)C)N(C)C(=O)CNC(=O)[C@H](CC(C)C)N(C)C(=O)CNC(=O)[C@H]([C@@H](C)CC)OC(=O)[C@H]1C (some centres undefined)	-29	1.5µM*	6%	-9%	u	u
CC1CCC(NC(=O)c2ccc(CS(=O)(=O)c3ccc(Cl)cc3)o2)CC1 (centres undefined)	x	x	0%	6%	x	x
O=[N+]([O-])c1ccc(Oc2cccc3cccnc23)c([N+](=O)[O-])c1	-29	21µM*	u	10µM*	-5	u
C=CC(=O)Nc1cccc(N(C)c2ccnc(Nc3ccc(N4CCN(C)CC4)cc3)n2)c1	-100*	15µM*	-2%	-8%	u	u
C#CCOCCOCCOCCNc1nc(N2CCN(C(=O)CCCCCCCCCCNC(=O)[C@H](CO)n3cc(CCCSC)nn3)CC2)nc(N2CCN(C(=O)CCCCCCCCCCNC(=O)[C@H](CCCN=C(N)N)n3cc(C[C@@H](C)CC)nn3)CC2)n1	-103*	5%	1%	u	10	1%
COc1ccc(C(CNC(=O)COc2ccc(Cl)c(C)c2)N2CCOCC2)cc1 (centres undefined)	x	x	-1%	1%	x	x
